Consider twelve compounds from PubChem BioAssay (NCATS).

Records with an inconclusive call do not appear. A number with no mark means an inactive call. Calls of active or inactive are those of the source. Calls come from the whole dose curve; as a rule, active = well fitted cell-killing curve with a large enough effect; inconclusive = small, poorly fitted or top-dose-only effect, or effect the other way; inactive = no such curve, though single readings can be large or run the other way.
Potency is the fitted concentration of half-maximal effect.

This assay can be described thus: Quantitative High-Throughput drug screen in 47 multiple myeloma cell lines against the NCATS MIPE library collection: JIM1_ECACC cell viability assay (AID 1918964). The conditions noted are these: JIM1 myeloma viability, CellTiter-Glo ATP luminescence, 48 h; series mostly up to 45.8 µM; viability (% of DMSO): at the top concentration. The procedure, abridged: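 Inhibition of cell viability is measured here. Each line was plated at 500 cells per well, treated with MIPE 4.0 drugs, kept 48 hours at 37C, then assayed for ATP content by CellTiter-Glo luminescence.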
As to `c1ccc2c(CN3CCNCC3)cccc2c1`, the “viability (% of DMSO)” value was 110%. In the case of `COCC1(CO)C(=O)C2CCN1CC2` (configuration not stated), the Potency was 6.62 µM (active).

In the case of `CCNC(=O)C[C@@H]1N=C(c2ccc(Cl)cc2)c2cc(OC)ccc2-n2c(C)nnc21`, the Potency is 1.66 µM (active).

Turning to `CCc1c(C(=O)C(N)=O)c2c(OCC(=O)O)cccc2n1Cc1ccccc1`, the “viability (% of DMSO)” value is 130%. Regarding `Cc1ccccc1-n1c(Cn2ncc3c(N)ncnc32)nc2cccc(C)c2c1=O`, the Potency was 0.0662 µM (active). Turning to `CCOC(=O)c1cncn1[C@H](C)c1ccccc1`, the “viability (% of DMSO)” value was 126%. For the compound `COc1ccc(C(=O)c2c(C)n(CCN3CCOCC3)c3cc(I)ccc23)cc1`, the Potency is 11.8 µM (active). Turning to `CC1=C(O)C(=O)C=C2C1=CC=C1[C@@]2(C)CC[C@@]2(C)[C@@H]3C[C@](C)(C(=O)O)CC[C@]3(C)CC[C@]12C`, the Potency was 0.743 µM (active). The same measure, in the same setting: as for `COc1ccc2c(c1)CN(C)CC2c1ccc(Cl)c(Cl)c1` (configuration not stated), the figure is 7.43 µM (active). Regarding `CC[C@@]1(O)C(=O)OCc2c1cc1n(c2=O)Cc2cc3ccccc3nc2-1`, the Potency was 0.132 µM (active). Same read-out and setting: as for `CC[C@@H]1[C@@H](C)O[C@@](O)([C@@H](C)[C@H](O)[C@H](C)[C@H]2OC(=O)C=CC=C[C@@H](C)[C@@H]([C@@H](C)[C@@H](O)[C@H](C)[C@@]3(O)C[C@H](O[C@H]4C[C@H](O)[C@H](O)[C@H](C)O4)[C@H](CC)[C@@H](C)O3)OC(=O)C=CC=C[C@@H]2C)C[C@H]1O[C@H]1C[C@H](O)[C@H](O)[C@H](C)O1`, the figure is 0.264 µM (active); as for `COc1ccc2c(c[n+](C)c3c4cc5c(cc4ccc23)OCO5)c1OC`, 4.18 µM (active).
